PfHsp90 set2: inhibits growth of yeast expressing Plasmodium falciparum Hsp90; AID 504621; S. cerevisiae expressing PfHsp90, BacTiter-Glo ATP, 48 h; yeast lacking PDR1 and PDR3 efflux regulators; inhibition, % at 9.4 µM; hit rate 0.32% among 310,000;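 active = every replicate shows inhibition above about 80%, whatever the replicate mean, limit read from the data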
TIM10 inh: growth inhibitors of TIM10 yeast strain; S. cerevisiae TIM10 strain growth, BacTiter-Glo luminescence, 24 h; inhibition, % at 10 µM; hit rate 1.4% among 330,000;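 active = inhibition of 40% or more at the single tested concentration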;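 also: wild-type TIM10 isogenic control strain grown at permissive 25 °C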
tim23-1 inh: growth inhibitors of tim23-1 mutant yeast. S. cerevisiae tim23-1 growth, BacTiter-Glo luminescence, 24 h. inhibition, % at 20 µM. hit rate 1.3% among 330,000. AID 463212;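 active = growth inhibition of the mutant yeast at or above 50%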;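 also: temperature-sensitive mutant grown at 25 °C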
NLRP3 yeast inh: inhibitors of NALP3 inflammasome in yeast | Yeast reconstituted NLRP3/ASC/caspase-1, beta-gal luminescence, 24 h | hit rate 0.39% among 330,000 | inhibition, % at 10 µM;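 active = inhibition of 50% or more; inactive = inhibition below 50%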
tim10-1 inh: tim10-1 yeast growth inhibition. S. cerevisiae tim10-1 ts strain growth, BacTiter-Glo, 24 h. inhibition, % at 20 µM. hit rate 2.2% among 330,000. AID 463190;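 active = inhibition of at least 40%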;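 also: mutant grown at 25 °C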
SKKanGAS inh: inhibitors of SKKanGAS S. pyogenes growth in kanamycin (SK-promoter or general growth effect); inhibition, % at 7.5 µM; BacTiter-Glo, 6 h; hit rate 1.3% among 300,000;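 active = mean replicate score, as percent of positive control median, at least 50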;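 also: strain carries kanamycin resistance gene driven by streptokinase promoter and grows in 40 µg/ml kanamycin; loss of luminescence reflects streptokinase promoter inhibition or plain growth inhibition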
tim10-1 conf: tim10-1 yeast growth inhibition, confirmed; shares compounds with tim10-1 inh; S. cerevisiae tim10-1 ts strain growth, BacTiter-Glo, 24 h; inhibition, % at 20 µM; hit rate 56% among 7,400; AID 463213;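 active = inhibition of yeast growth at or above a set limit in either of two repeat tests at 20 µM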;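 also: tim10-1 mutant grown at permissive 25 °C to find synthetic lethal compounds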
A number is an active result; n = inactive; u = inconclusive; x = not tested or not shown. This is a sample that favours compounds with a hit; in the whole collection about 4.6% have one here.

SMILES | PfHsp90 set2 | TIM10 inh | tim23-1 inh | NLRP3 yeast inh | tim10-1 inh | SKKanGAS inh | tim10-1 conf
O=C(NNC1=C(C(=O)C(F)(F)F)CCC1)c1ccccc1Cl | n | n | n | n | n | n | x
CN1CCN(C(=O)c2ccc3c(c2)N(C)C(=O)/C(=C/c2cccc(Cl)c2)S3)CC1 | n | n | n | n | n | n | x
CCOC(=O)CSc1nc2sc(C)c(C)c2c(=O)[nH]1 | n | n | n | n | n | n | x
COc1cc(C)c(C)cc1S(=O)(=O)N1CCCCC1c1cccnc1 (configuration not stated) | n | n | n | n | 41 | n | n
CCc1ccccc1OCC(=O)Nc1nc(-c2cccnc2)cs1 | n | n | n | n | n | 102 | n
CCOC(=O)CN1C(c2ccc(O)cc2)Nc2ccc(Br)cc2C1c1ccccc1 (configuration not stated) | n | n | n | n | 46.4 | n | n
CCc1cc2c(=O)nc3n(c2s1)Cc1ccccc1/C3=C(/O)c1ccc(F)cc1 | n | n | n | n | 44 | n | 35
c1ccc(CNc2nc(-c3cccnc3)nc3ccccc23)cc1 | n | n | n | n | n | n | x
CC1(C)CC(=O)N(c2ccc(C#N)cc2)C(=O)C1 | n | n | n | n | n | n | x
CCOC(=O)N1CCN(Cc2cc(Cl)c3cccnc3c2O)CC1 | x | n | n | n | 47 | 66 | n
Cc1cc(Oc2ccc(C(C)(C)C)cc2)nc(N2CCOCC2)n1 | x | n | n | n | n | n | x
C/C(=N\N=C1\NC(=O)C(CC(=O)Nc2ccc(Cl)cc2)S1)c1ccco1 (configuration not stated) | n | n | n | n | n | n | x
O=C(CN1C(=O)c2ccccc2C1=O)Nc1ccccc1N1CCOCC1 | n | n | n | n | n | n | x
Fc1ccc(N/N=C/C=C/c2ccccc2)c(F)c1 | n | n | n | n | 68.8 | n | 49.4
CCOC(=O)c1ccc(NC(=O)CC2OCCN(CC)C2=O)cc1 (configuration not stated) | u | n | n | n | 50.0 | n | 62.5
Cc1c(-n2c(O)c(C3=c4ccccc4=NC3=O)sc2=O)c(=O)n(-c2ccccc2)n1C | n | n | n | n | n | n | x
O=C(Cc1ccc(S(=O)(=O)N2CCOCC2)s1)Nc1ccc2c(c1)CCC2 | n | n | n | n | 40.7 | n | n
CCOC(=O)CSc1nnc(CNc2ccccc2Cl)n1-c1ccccc1 | x | n | n | n | 45.2 | n | n
Cc1ccc(-c2cc(C(=O)NN=C3CCCC3)c3ccccc3n2)cc1 | n | n | n | n | 44 | n | n
CC1(C)Cc2c(C#N)c(N3CCN(C(=O)c4ccccc4)CC3)nc(-c3ccco3)c2CS1 | n | n | n | n | 43.8 | x | 32.8
Cc1c(Cl)cccc1NC(=O)c1cc(-c2ccccc2O)n[nH]1 | n | n | n | n | n | n | x
Fc1c(F)c(C(F)(F)F)c(F)c(F)c1N/N=C\c1cccs1 | n | n | n | n | 47.2 | n | 68.7
Nc1c(C(=O)c2ccc(F)cc2)oc2ccccc12 | n | n | n | n | 45.3 | n | n
Cc1nn(-c2ccccc2)c(N2CCCC2)c1/C=N/NC(=S)Nc1ccccc1C(F)(F)F | n | n | n | n | 41 | n | n
CCCOc1nc2ccccc2cc1/C=C/C(=O)O | n | n | n | n | n | n | x
SMILES | PfHsp90 set2 | TIM10 inh | tim23-1 inh | NLRP3 yeast inh | tim10-1 inh | SKKanGAS inh | tim10-1 conf
O=C(/C=C/c1ccccc1)CC(O)(c1ccccc1)C(F)(F)F (configuration not stated) | n | n | n | n | 45 | n | 39
CCCCNC(=O)/C(=C\c1ccc([N+](=O)[O-])o1)NC(=O)c1ccccc1 | n | n | n | n | n | n | x
COc1ccc(OC)c(-n2c(SCC(=O)Nc3cc(C)on3)nnc2-c2c[nH]c3ccccc23)c1 | n | n | n | n | 52 | n | n
Cc1ccc(NC2CCCN(C(=O)c3ccc(C)c(N4CCNC4=O)c3)C2)cc1C (configuration not stated) | n | n | n | n | n | n | x
CC(C)c1ccc(-c2csc3ncnc(N4CCN(C)CC4)c23)cc1 | n | n | n | n | n | n | x
COc1cccc(-n2cc(-c3ccc(F)cc3)[nH]c2=S)c1 | n | n | n | n | 46.0 | n | n
CSc1nc2ccc(NS(=O)(=O)c3ccc4c(c3)OCCO4)cc2s1 | n | n | n | n | n | n | x
Cc1nn(Cc2c(F)c(F)c(F)c(F)c2F)c(C)c1NC(=O)c1ccc(COc2ccc(Cl)cc2Cl)o1 | n | n | n | n | 49 | n | 41
CCC(C)c1ccc(NC(=O)C2CCCN(c3ncccn3)C2)cc1 (configuration not stated) | n | n | n | n | 42 | n | 41
CCN1CCSc2ccc(C(=O)NCc3cccc(Br)c3)cc21 | n | n | n | n | 41 | n | 35
CC1CCC(NC(=O)CN2C(=O)c3cccnc3Oc3ccc(Cl)cc32)CC1 (configuration not stated) | n | n | n | n | n | n | x
CC1Cc2cc(S(=O)(=O)N3CCCC(C(=O)N4CCCCC4)C3)ccc2N1C(=O)C1CC1 (configuration not stated) | n | n | n | n | 42.7 | n | n
COc1ccc(CN(Cc2ccccn2)S(=O)(=O)c2ccc(-n3cnnn3)cc2)cc1 | n | n | n | n | 40.1 | n | n
CC(C)CNC(=O)c1cccc(NC(=O)COc2ccc([N+](=O)[O-])cc2)c1 | n | n | n | n | n | n | x
CC(OC(=O)c1ccccc1C(=O)N(C)C1CCCCC1)C(=O)NC1(C#N)CCCCC1 (configuration not stated) | n | n | n | n | n | x | x
COc1cccc(CN(C)C(=O)c2cccc(OCc3ccccc3)c2)c1 | n | n | n | n | n | n | x
COc1cccc(/C=C2\Sc3ccc(C(=O)NCc4cccnc4)cc3N(C)C2=O)c1 | n | n | n | n | n | n | x
CC(=O)OCC1=C(C(=O)O)N2C(=O)[C@@H](NC(=O)Cc3ccccc3)[C@H]2SC1 | n | x | x | x | x | x | x
C/C(CC(=O)Nc1ccc(Cl)cc1)=N\NC(=O)C(=O)N1CCCCC1 | n | n | n | n | n | x | x
O=C(C(Cc1ccccc1)n1cccc1)N1CCN(Cc2ccccc2)CC1 (configuration not stated) | n | n | n | n | 42.4 | n | n
Cc1ccc(/C=C2\CCC3=C2OC(N)=C(C#N)C3c2ccc(C)cc2)cc1 (configuration not stated) | n | n | n | n | 46.5 | n | 34.3
O=C(/C=C/c1ccoc1)c1ccccc1O | n | n | n | n | n | n | x
COc1ccc(/C=C/c2cc(C(=O)O)c3ccccc3n2)cc1 | n | n | n | n | n | n | x
CC(C)N1C(=O)CCC1C(=O)NCc1ccc(F)cc1Cl (configuration not stated) | n | n | n | n | n | n | x
COc1ccc(NC(C)(C)c2nnnn2-c2c(C)cccc2C)cc1 | n | n | n | n | 40 | n | 32
O=C1C2C3C=CC(CO)(O3)C2C(=O)N1c1ccccc1-c1ccccc1 (configuration not stated) | 142 | n | n | n | 53 | x | 87

High-throughput results: PubChem, several laboratories
